Experiment [1] addresses Acetylcholinesterase (Homo sapiens) (UniProt P22303). The experiment in a line: Acetylcholinesterase (AChE) small molecule antagonists: colormetric cell-based qHTS assay (AID 1347395; calls by dose curve; note: nearly all actives have a fitted effect of over 30% in size; note: potency is the fitted concentration of half-maximal effect). The procedure, abridged: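 Quantitative HTS in attached SH-SY5Y cells: 30 min compound exposure, then 90 min with acetylthiocholine and DTNB at 37 C; colour from thiocholine reports AChE activity.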
(In general: In qHTS, concentration-response curves come from the screen itself.)

Experiment [2] has the same target. The experiment in a line: Acetylcholinesterase (AChE) small molecule antagonists: enzyme-based qHTS assay (AID 1347397; calls by dose curve; note: nearly all actives have a fitted effect of over 55% in size; note: potency is the fitted concentration of half-maximal effect). As to conditions: Potency: AChE enzyme activity inhibition. In short, it runs like this: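 In this quantitative HTS, compounds from the Tox21 10K collection were preincubated 30 min at ambient temperature with recombinant human AChE dispensed at 50 mU/mL. Hydrolysis of acetylthiocholine was then followed for 10 min by DTNB colour development.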

The target is the same in experiment [3]. The experiment in a line: Acetylcholinesterase (AChE) small molecule antagonists: fluorescence cell-based qHTS assay (AID 1347398; calls by dose curve; note: nearly all actives have a fitted effect of over 50% in size; note: potency is the fitted concentration of half-maximal effect). The settings on record: Potency: AChE activity. In short, it runs like this: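 Cells (SH-SY5Y) attached overnight, were dosed with compound or DMSO vehicle for 30 min at 37 C, and then incubated 40 min at room temperature with acetylthiocholine and Thiolite Green; green fluorescence indexed AChE activity.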

The target is the same in experiment [4]. The experiment in a line: Acetylcholinesterase (AChE) small molecule antagonists: enzyme-based qHTS assay with human liver microsomes (AID 1347399; calls by dose curve; note: nearly all actives have a fitted effect of over 60% in size; note: potency is the fitted concentration of half-maximal effect). The settings on record: Potency: qHTS inhibition. In short, it runs like this:
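Recombinant human AChE (50 mU/mL in the enzyme mix) and human liver microsomes (0.25 mg/mL final) were preincubated with compound and NADPH (0.25 mg/mL final) for 30 min at 37 C. Acetylthiocholine/DTNB was then added; thiocholine was read colorimetrically after 10 min at room temperature.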

The target of experiment [5] is Cytochrome P450 2D6 (Homo sapiens) (UniProt P10635). The experiment in a line: Cytochrome P450 Family 2 Subfamily D Member 6 (CYP2D6) small molecule antagonists: luciferase reporter qHTS assay (AID 1671196). Note: nearly all actives have a fitted effect of over 50% in size. Note: potency is the fitted concentration of half-maximal effect. In short, it runs like this:
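Quantitative HTS of Tox21 chemicals against CYP2D6 using a luminescent proluciferin substrate. After NADPH addition, 1 h room-temperature reaction; luminescence recorded 20 min post detection reagent.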
Background: A reporter such as luciferase makes a cellular process visible.

Experiment [6] has as its target Cytochrome P450 2C19 (Homo sapiens) (UniProt P33261). The experiment in a line: Cytochrome P450 Family 2 Subfamily C Member 19 (CYP2C19) small molecule antagonists: luciferase reporter qHTS assay (AID 1671197). Note: nearly all actives have a fitted effect of over 65% in size. Note: potency is the fitted concentration of half-maximal effect. The procedure, abridged:
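Enzyme-substrate mix with proluciferin substrate (P450-Glo CYP2C19 system) preincubated with compounds 10 min at room temperature; NADPH regeneration solution added, 37C for 1 h; detection reagent stops reaction, luminescence read after 20 min. Ketoconazole positive control.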

Experiment [7] has as its target Cytochrome P450 2C9 (Homo sapiens) (UniProt P11712). The experiment in a line: Cytochrome P450 Family 2 Subfamily C Member 9 (CYP2C9) small molecule antagonists: luciferase reporter qHTS assay (AID 1671198). Note: nearly all actives have a fitted effect of over 50% in size. Note: potency is the fitted concentration of half-maximal effect. In short, it runs like this: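 P450-Glo proluciferin substrate with CYP2C9 enzyme; 10 min RT preincubation, then NADPH regeneration 1 h at 37C; luciferin detection reagent 20 min RT, luminescence in relative luminescence units.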

The target of experiment [8] is Cytochrome P450 1A2 (Homo sapiens) (UniProt P05177). The experiment in a line: Cytochrome P450 Family 1 Subfamily A Member 2 (CYP1A2) small molecule antagonists: luciferase reporter qHTS assay (AID 1671199). Note: nearly all actives have a fitted effect of over 50% in size. Note: potency is the fitted concentration of half-maximal effect. The procedure, abridged: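 Quantitative high-throughput format using the P450-Glo CYP1A2 system. Reaction initiated by NADPH regeneration solution, 1 h at room temperature, then stopped with detection reagent; luminescence measured 20 min later.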

Experiment [9] deals with Voltage-gated inwardly rectifying potassium channel KCNH2 (Homo sapiens) (UniProt Q12809). The experiment in a line: Human Ether-a-go-go-Related Gene (hERG) channel small molecule antagonists: fluorescence cell-based qHTS assay (AID 1671200). In short, it runs like this: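 First, 1000 cells per well are seeded and cultured overnight at 37 C. Next, FluxOR II dye is loaded for 1 h at room temperature, protected from light. After 10 more minutes, stimulus is added and fluorescence is read.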
(In general: hERG is a cardiac potassium channel; its block is linked to QT prolongation.)

Experiment [10] deals with Cytochrome P450 3A4 (Homo sapiens) (UniProt P08684). The experiment in a line: Cytochrome P450 Family 3 Subfamily A Member 4 (CYP3A4) small molecule antagonists: luciferase reporter qHTS assay (AID 1671201). The procedure, abridged:
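Enzyme and proluciferin substrate are mixed with test chemicals for 10 min, then NADPH regeneration system drives turnover for 1 h at room temperature. A detection reagent halts the reaction; luminescence after 20 min gives relative activity.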

These results are taken from PubChem BioAssay (Tox21).

Values joined by “and” are separate entries in the source; they are usually repeats but may differ in a detail not shown here. Equal values may be shown once. Records with an inconclusive call do not appear. Some compounds were tested as several samples or in several runs, with calls that do not always agree. Active and inactive are the calls of the source. Unless noted, calls come from the whole dose curve; as a rule, active = well fitted curve in the direction sought with a large enough effect in the repeat runs; inconclusive = weak or mixed curves; inactive = no such curve, though single readings can be large; an effect the other way counts as inactive or inconclusive.

Chain of Cytochrome P450 3A4 (Homo sapiens) (P08684 whole entry, looked up): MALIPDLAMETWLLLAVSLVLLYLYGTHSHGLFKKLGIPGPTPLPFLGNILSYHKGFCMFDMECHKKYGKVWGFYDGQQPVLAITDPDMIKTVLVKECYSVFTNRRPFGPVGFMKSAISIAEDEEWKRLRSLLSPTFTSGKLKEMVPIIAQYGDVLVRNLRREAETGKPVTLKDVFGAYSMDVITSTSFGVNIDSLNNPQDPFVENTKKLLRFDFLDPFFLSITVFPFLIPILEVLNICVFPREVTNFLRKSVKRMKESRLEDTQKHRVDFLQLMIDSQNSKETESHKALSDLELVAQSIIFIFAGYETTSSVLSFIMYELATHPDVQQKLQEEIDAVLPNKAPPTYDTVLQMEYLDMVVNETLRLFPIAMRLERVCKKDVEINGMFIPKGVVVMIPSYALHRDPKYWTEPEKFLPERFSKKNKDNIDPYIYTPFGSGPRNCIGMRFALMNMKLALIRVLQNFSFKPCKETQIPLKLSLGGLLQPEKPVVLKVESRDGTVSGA
Chain of Cytochrome P450 2C19 (Homo sapiens) (P33261 whole entry, looked up): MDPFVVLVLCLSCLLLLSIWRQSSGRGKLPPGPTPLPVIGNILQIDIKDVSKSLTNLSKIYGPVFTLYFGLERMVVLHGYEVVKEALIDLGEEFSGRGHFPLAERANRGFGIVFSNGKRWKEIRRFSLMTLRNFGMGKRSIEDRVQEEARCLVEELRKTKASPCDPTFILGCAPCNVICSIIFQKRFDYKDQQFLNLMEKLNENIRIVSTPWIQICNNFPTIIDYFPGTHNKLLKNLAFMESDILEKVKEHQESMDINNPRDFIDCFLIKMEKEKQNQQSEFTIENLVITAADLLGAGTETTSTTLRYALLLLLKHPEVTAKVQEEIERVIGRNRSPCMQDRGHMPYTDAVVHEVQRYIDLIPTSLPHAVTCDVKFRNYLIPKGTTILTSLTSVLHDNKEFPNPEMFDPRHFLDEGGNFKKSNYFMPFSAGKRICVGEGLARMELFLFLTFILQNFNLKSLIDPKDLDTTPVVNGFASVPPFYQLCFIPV
Chain of Voltage-gated inwardly rectifying potassium channel KCNH2 (Homo sapiens) (Q12809 whole entry, looked up): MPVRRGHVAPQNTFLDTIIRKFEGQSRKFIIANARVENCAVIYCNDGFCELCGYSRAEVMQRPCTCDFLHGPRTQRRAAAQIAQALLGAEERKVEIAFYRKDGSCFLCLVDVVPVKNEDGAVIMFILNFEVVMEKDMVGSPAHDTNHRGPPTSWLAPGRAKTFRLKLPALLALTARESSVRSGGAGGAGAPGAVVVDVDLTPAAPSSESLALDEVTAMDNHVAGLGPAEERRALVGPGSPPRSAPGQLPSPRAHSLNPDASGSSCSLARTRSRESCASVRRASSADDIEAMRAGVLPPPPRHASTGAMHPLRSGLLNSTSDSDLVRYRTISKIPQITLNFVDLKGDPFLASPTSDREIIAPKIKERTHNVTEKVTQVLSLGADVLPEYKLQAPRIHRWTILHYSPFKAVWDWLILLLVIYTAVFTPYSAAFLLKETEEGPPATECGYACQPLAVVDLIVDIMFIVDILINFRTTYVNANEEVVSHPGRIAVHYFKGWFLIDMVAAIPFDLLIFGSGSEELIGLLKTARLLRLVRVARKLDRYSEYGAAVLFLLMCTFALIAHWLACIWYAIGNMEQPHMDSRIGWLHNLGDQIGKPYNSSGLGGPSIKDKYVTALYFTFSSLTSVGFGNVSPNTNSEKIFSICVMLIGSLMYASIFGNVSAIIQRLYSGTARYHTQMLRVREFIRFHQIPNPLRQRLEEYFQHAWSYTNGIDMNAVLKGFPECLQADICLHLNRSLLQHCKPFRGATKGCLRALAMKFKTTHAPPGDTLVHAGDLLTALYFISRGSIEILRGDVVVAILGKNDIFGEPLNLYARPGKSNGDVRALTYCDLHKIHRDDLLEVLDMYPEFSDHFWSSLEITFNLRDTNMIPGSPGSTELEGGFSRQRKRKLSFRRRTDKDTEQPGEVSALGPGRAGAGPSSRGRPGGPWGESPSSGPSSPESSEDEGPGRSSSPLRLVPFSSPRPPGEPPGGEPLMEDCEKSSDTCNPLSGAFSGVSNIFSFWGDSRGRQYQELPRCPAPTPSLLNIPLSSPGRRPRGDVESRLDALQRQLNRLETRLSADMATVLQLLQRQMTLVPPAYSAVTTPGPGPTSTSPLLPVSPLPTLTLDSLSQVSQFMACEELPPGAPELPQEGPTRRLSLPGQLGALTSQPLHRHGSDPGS
Chain of Acetylcholinesterase (Homo sapiens) (P22303 whole entry, looked up): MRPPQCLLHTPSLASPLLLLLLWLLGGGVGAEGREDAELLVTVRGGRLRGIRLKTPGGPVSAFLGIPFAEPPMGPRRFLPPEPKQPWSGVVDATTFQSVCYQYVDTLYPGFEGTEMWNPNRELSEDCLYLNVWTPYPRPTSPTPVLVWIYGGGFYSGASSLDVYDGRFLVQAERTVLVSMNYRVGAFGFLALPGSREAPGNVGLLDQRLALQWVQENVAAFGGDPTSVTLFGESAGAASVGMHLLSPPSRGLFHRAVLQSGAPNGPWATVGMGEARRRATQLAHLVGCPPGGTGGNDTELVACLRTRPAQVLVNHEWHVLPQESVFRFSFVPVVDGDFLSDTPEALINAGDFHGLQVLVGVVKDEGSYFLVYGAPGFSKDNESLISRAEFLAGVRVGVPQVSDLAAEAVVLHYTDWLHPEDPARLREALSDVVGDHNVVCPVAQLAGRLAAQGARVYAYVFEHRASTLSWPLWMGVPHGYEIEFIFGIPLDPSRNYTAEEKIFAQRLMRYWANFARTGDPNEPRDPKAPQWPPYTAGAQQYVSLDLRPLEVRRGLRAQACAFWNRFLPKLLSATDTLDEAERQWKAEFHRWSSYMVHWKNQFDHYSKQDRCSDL
Chain of Cytochrome P450 2C9 (Homo sapiens) (P11712 whole entry, looked up): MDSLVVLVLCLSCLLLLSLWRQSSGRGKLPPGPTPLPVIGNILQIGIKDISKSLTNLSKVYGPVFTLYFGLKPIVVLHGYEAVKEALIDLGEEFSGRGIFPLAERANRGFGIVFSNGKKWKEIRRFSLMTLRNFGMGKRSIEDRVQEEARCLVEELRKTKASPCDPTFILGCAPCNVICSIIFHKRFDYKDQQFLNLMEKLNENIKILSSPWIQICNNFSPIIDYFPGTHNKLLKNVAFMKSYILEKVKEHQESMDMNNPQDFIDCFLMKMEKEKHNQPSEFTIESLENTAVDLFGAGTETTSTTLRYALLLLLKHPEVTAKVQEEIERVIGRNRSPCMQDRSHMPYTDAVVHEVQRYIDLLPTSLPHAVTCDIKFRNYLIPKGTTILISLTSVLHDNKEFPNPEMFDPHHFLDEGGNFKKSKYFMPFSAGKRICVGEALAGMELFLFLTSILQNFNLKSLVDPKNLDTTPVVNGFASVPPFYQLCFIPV
Chain of Cytochrome P450 1A2 (Homo sapiens) (P05177 whole entry, looked up): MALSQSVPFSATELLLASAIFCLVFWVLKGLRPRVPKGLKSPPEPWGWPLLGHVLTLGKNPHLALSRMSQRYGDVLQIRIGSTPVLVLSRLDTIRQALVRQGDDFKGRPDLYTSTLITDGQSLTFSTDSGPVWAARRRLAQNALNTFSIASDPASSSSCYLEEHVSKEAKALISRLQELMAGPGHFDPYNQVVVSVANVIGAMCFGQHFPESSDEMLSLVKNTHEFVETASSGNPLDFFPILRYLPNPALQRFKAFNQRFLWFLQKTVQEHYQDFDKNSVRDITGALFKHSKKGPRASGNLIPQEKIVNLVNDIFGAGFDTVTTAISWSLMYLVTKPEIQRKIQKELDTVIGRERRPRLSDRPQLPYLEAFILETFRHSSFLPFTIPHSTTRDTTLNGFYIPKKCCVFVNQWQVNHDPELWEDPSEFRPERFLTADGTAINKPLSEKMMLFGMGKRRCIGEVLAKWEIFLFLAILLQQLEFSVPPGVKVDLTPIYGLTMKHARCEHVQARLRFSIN
Chain of Cytochrome P450 2D6 (Homo sapiens) (P10635 whole entry, looked up): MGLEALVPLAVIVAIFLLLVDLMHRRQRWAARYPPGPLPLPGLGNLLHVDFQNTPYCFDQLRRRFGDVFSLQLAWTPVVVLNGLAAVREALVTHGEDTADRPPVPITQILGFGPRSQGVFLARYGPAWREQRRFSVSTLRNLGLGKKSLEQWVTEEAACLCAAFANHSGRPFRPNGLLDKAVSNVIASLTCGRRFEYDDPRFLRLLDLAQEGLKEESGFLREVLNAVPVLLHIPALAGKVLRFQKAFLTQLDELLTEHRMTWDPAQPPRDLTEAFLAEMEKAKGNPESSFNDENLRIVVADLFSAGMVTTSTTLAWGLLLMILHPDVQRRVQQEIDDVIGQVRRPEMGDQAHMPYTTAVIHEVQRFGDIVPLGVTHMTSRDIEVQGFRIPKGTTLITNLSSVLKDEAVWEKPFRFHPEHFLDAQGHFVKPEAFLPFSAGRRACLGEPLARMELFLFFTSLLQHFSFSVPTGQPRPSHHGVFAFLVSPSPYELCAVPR

Turning to `O=C(O)C1C(C(=O)O)C2(Cl)C(Cl)=C(Cl)C1(Cl)C2(Cl)Cl` (centres undefined), the Potency result in experiment [1], in experiment [2], in experiment [3], in experiment [4], in experiment [5] and in experiment [6] was “inactive” in each case. Further, the Potency result in [7], in experiment [8], in experiment [9] and in experiment [10] was “inactive” in each case.

On to `CCOC(=O)CC(SP(=O)(OC)OC)C(=O)OCC` (centres undefined), for which the Potency in experiment [1] is 3.02 µM (active) and 3.56 µM (active); in [2] it was 3.38 µM (active) and 5.64 µM (active); in experiment [3] it was 954 nM (active) and 1.42 µM (active); in [4], 60.2 µM (active) and 56.4 µM (active); in [6] it was 53.6 µM (active); in experiment [7], 67.5 µM (active) and 71 µM (active). In addition, in experiment [8], the Potency is 75.8 µM (active) and 71 µM (active). In addition, the Potency entry in experiment [5], in experiment [9] and in experiment [10] was “inactive” in each case.

As to `O=[N+]([O-])c1cc([As](=O)(O)O)ccc1O`, the Potency result in experiment [1], in [2], in experiment [3], in experiment [4], in [5] and in [6] was “inactive” in each case. Further, the Potency entry in experiment [7], in experiment [8], in experiment [9] and in experiment [10] was “inactive” throughout.

Turning to `C=C(C)C(=O)OCC(CC)CCCC` (centres undefined), the Potency entry in experiment [1], in experiment [2], in experiment [3], in experiment [4], in experiment [5] and in experiment [7] was “inactive” throughout. Besides, the Potency entry in [8], in [9] and in experiment [10] was “inactive” in each case. The Potency in [6] was 40.7 µM (active) and inactive.

As to `O=S(=O)(O)OOS(=O)(=O)O`, the Potency result in experiment [1], in experiment [2], in experiment [3], in experiment [4], in [5] and in [6] was “inactive” in each case. The Potency entry in [7], in experiment [9] and in [10] was “inactive” throughout. Further, the Potency in [8] was 31.6 µM (active) and inactive.

On to `CN(C)C(=O)C(c1ccccc1)c1ccccc1`, for which the Potency entry in [1], in [2], in [3], in experiment [4], in experiment [5] and in experiment [8] was “inactive” throughout. The Potency result in [9] and in experiment [10] was “inactive” each time. The Potency in experiment [6] is 70.9 µM (active); in [7], 62.3 µM (active).

Turning to `CC[N+](=O)[O-]`, the Potency entry in experiment [1], in experiment [2], in [3], in [4], in experiment [5] and in [7] was “inactive” throughout. Besides, the Potency entry in [8], in experiment [9] and in experiment [10] was “inactive” each time. Also, the Potency in experiment [6] is 72.5 µM (active) and inactive.

As to `OC[C@@H](O)[C@H]1O[C@@H]2O[C@H](C(Cl)(Cl)Cl)O[C@@H]2[C@H]1O`, the Potency result in experiment [1], in [2], in experiment [3], in experiment [4], in experiment [5] and in [7] was “inactive” each time. Besides, the Potency result in [8], in experiment [9] and in experiment [10] was “inactive” throughout. Also, the Potency in experiment [6] is 35.5 µM (active) and inactive.

`C=CC#N`: the Potency result in [1], in [2], in experiment [3], in [4], in [5] and in [6] was “inactive” each time. Besides, the Potency result in [7], in [8], in experiment [9] and in [10] was “inactive” each time.

In the case of `Sc1ccccc1`, the Potency entry in experiment [1], in experiment [2], in [3], in [4], in experiment [5] and in experiment [9] was “inactive” throughout. Further, the Potency entry in experiment [10] was “inactive”. The Potency in experiment [6] was 18.1 µM (active) and 40.1 µM (active); in experiment [7], 32.2 µM (active) and 31.9 µM (active) and 56.4 µM (active).

Consider `Cc1ccc(O)c(C)c1`, for which the Potency result in experiment [1], in experiment [2], in [3], in experiment [4], in experiment [5] and in experiment [6] was “inactive” each time. The Potency result in experiment [9] and in experiment [10] was “inactive” each time. Besides, the Potency in experiment [8] was 70 µM (active) and 29.5 µM (active).

As to `CN1C(=O)CCS(=O)(=O)C1c1ccc(Cl)cc1` (centres undefined), the Potency entry in experiment [1], in [2], in [3], in [4], in [5] and in experiment [7] was “inactive” each time. Besides, the Potency entry in experiment [9] and in experiment [10] was “inactive” in each case. Also, the Potency in [6] was 28.3 µM (active).

Take `O=P1(NCCCl)OCCCN1CCCl` (centres undefined): the Potency result in [9] was “inactive”.

With `Cc1ccc(N)cc1`, the Potency was 5.06 µM (active) and 25.2 µM (active) in experiment [5]; 35.8 µM (active) and 38.6 µM (active) and 31.7 µM (active) in experiment [6]; 40.2 µM (active) in [7]; 28.4 µM (active) and 30.6 µM (active) and 25.2 µM (active) in experiment [8]. Moreover, the Potency entry in [9] and in experiment [10] was “inactive” throughout.

Regarding `CCOc1ccc(N)cc1`, the Potency entry in experiment [1], in experiment [2], in experiment [3], in [4], in [9] and in [10] was “inactive” in each case. In addition, the Potency is 31.8 µM (active) and 39.9 µM (active) in experiment [5]; 40 µM (active) and inactive in experiment [6]; 35.7 µM (active) in [8].

`CC12CC1(C)C(=O)N(c1cc(Cl)cc(Cl)c1)C2=O` (centres undefined): the Potency entry in [1], in experiment [2], in experiment [3], in experiment [4], in experiment [5] and in [9] was “inactive” throughout. Further, the Potency entry in experiment [10] was “inactive”. In addition, the Potency in experiment [6] was 22.4 µM (active); in experiment [8], 9.99 µM (active) and 14.2 µM (active).

Consider `CC(C)CCCCCCOC(=O)c1ccccc1C(=O)OCCCCCCC(C)C`, for which the Potency entry in experiment [1], in experiment [2], in experiment [3], in experiment [4], in [5] and in experiment [9] was “inactive” throughout. For the same compound, the Potency in [6] is 71 µM (active); in experiment [8] it was 63.2 µM (active).

With `CC(C)c1cccc(C(C)C)c1O`, the Potency entry in experiment [1], in experiment [2], in experiment [3], in [4] and in experiment [9] was “inactive” each time.

For `ClC(Cl)c1ccccc1`, the Potency result in experiment [1], in experiment [2], in experiment [3], in experiment [4], in experiment [7] and in [8] was “inactive” throughout. In addition, the Potency entry in [9] and in [10] was “inactive” in each case. Also, the Potency in experiment [6] was 40.6 µM (active) and inactive.

`CNC(=O)O/N=C/C(C)(C)SC`: the Potency entry in experiment [5], in [8], in experiment [9] and in [10] was “inactive” in each case. In addition, in experiment [6], the Potency is 40.3 µM (active) and inactive.

Turning to `CCCCCCCCCCCCCCCCCC(=O)O`, the Potency is 35.3 µM (active) and inactive in experiment [5]; 281 nM (active) and inactive in experiment [6]; 1.12 µM (active) and inactive in [7]; 2.5 µM (active) and inactive in experiment [8]. The Potency result in experiment [9] and in experiment [10] was “inactive” each time.

`COc1cc(-c2ccc(N)c(OC)c2)ccc1N`: the Potency in experiment [5] is 40.1 µM (active) and 39.5 µM (active) and 34 µM (active); in experiment [7], 12.7 µM (active) [middle of 4 runs]; in experiment [8], 1.79 µM (active) [middle of 4 runs]. Also, the Potency entry in [9] is “inactive”.
